The supplement of paper PMC9694430

Legend:
Experiment in all cases: thermal shift delta Tm vs DMSO control; higher = stronger stabilization (binding)
Conditions in all cases: 12.5 µM; protein concentration 2 µM
LOC_OS02G45750-cb003 = tested on: LOC_OS02G45750-cb003
In short: (§1)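 Rice kinase domain constructs were expressed in E. coli, purified, and tested by differential scanning fluorimetry with compound added in DMSO. Each well of a 96-well plate held 19.5 μl of 2 μM kinase in 100 mM potassium phosphate pH 7.5, 150 mM NaCl, 10% glycerol and 5 × SYPRO Orange, and fluorescence was read from 25°C to 95°C at 0.05°C/s. The melting temperature shift is the mean of triplicates, taken against protein with DMSO alone after Boltzmann fitting.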

LOC_OS02G54510-cb004 = tested on: LOC_OS02G54510-cb004
In short: as §1

LOC_OS03G04050-cb001 = tested on: LOC_OS03G04050-cb001
In short: as §1

LOC_OS03G12390-cb001 = tested on: LOC_OS03G12390-cb001
In short: as §1

LOC_OS03G27990-cb004 = tested on: LOC_OS03G27990-cb004
In short: as §1

LOC_OS03G50450-cb001 = tested on: LOC_OS03G50450-cb001
In short: as §1

LOC_OS03G50810-cb003 = tested on: LOC_OS03G50810-cb003
In short: as §1

LOC_OS04G35114-cb001 = tested on: LOC_OS04G35114-cb001
In short: as §1

LOC_OS04G38480-cb003 = tested on: T1, LOC_OS04G38480-cb003
T1 sequence (whole entry): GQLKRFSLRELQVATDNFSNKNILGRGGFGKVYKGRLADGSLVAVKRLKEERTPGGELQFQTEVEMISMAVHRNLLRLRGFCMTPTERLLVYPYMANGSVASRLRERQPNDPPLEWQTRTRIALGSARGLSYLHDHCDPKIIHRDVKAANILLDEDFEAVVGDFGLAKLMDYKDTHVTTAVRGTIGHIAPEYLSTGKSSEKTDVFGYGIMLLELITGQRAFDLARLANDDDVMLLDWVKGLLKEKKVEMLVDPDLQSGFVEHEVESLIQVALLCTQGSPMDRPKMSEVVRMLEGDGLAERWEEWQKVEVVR
In short: as §1

LOC_OS04G41100-cb001 = tested on: T2, LOC_OS04G41100-cb001
T2 sequence (whole entry): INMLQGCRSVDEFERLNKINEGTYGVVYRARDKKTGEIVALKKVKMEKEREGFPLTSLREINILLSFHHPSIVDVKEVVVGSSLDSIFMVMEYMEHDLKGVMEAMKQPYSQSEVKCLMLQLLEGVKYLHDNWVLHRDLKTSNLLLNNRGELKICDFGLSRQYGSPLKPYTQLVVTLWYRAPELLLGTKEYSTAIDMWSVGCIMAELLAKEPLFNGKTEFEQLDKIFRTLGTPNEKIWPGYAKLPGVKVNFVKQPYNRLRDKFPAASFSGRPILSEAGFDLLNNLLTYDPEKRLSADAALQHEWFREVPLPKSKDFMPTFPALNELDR
In short: as §1

| Structure (SMILES) | thermal shift delta Tm (LOC_OS02G45750-cb003) [°C] | thermal shift delta Tm (LOC_OS02G54510-cb004) [°C] | thermal shift delta Tm (LOC_OS03G04050-cb001) [°C] | thermal shift delta Tm (LOC_OS03G12390-cb001) [°C] | thermal shift delta Tm (LOC_OS03G27990-cb004) [°C] | thermal shift delta Tm (LOC_OS03G50450-cb001) [°C] | thermal shift delta Tm (LOC_OS03G50810-cb003) [°C] | thermal shift delta Tm (LOC_OS04G35114-cb001) [°C] | thermal shift delta Tm (LOC_OS04G38480-cb003) [°C] | thermal shift delta Tm (LOC_OS04G41100-cb001) [°C] |
| --- | --- | --- | --- | --- | --- | --- | --- | --- | --- | --- |
| CCN1CCN(Cc2ccc(C(=O)Nc3ccc(C)c(Oc4ccc5c(c4)CC(=O)N5)c3)cc2C(F)(F)F)CC1 | 1.5 | 0.41 | 0.79 | 0.12 | 0.67 | 1.13 | 0.7 | 1.2 | 1.7 | 0.5 |
| CN(C)CCOc1ccc(-c2nc(-c3ccncc3)c(-c3ccc4c(c3)CC/C4=N\O)[nH]2)cc1 | 0.22 | 0.08 | 0.13 | -0.23 | 0.06 | 0.04 | 0.55 | 0.33 | 0.74 | 0.3 |
| CN1CCN(c2cccc(Nc3nc4c(-c5ccc(S(C)(=O)=O)cc5)cccn4n3)c2)CC1 | 2.02 | 0.36 | 0.44 | 0.47 | 1.72 | 2.95 | 1.65 | 2.23 | 1.42 | 0.46 |
| CC(=O)Nc1cccc(-n2c(=O)n(C3CC3)c(=O)c3c(Nc4ccc(I)cc4F)n(C)c(=O)c(C)c32)c1 | 0.35 | -0.04 | 0.2 | -0.13 | 0.22 | 0.62 | 0.43 | 0.56 | 0.86 | 0.62 |
| CN(C)C/C=C/C(=O)Nc1ccc(C(=O)Nc2cccc(Nc3ncc(Cl)c(-c4c[nH]c5ccccc45)n3)c2)cc1 | 6.63 | 2.87 | 0.82 | 10.8 | 4.72 | 5.94 | 5.98 | 1.96 | 4.69 | 1.76 |
| COc1ccc(CNC(=O)Nc2ncc([N+](=O)[O-])s2)cc1 | 0.37 | -0.05 | 0.67 | 0.15 | 0.48 | 0.41 | 0.22 | 0.93 | 1.93 | 0.59 |
| CN1C(=O)[C@@H](NC(=O)c2n[nH]c(Cc3ccccc3)n2)COc2ccccc21 | 0.85 | -0.02 | 0.45 | 0.81 | 0.38 | 0.66 | 0.57 | -0.51 | 2 | 0.34 |
| O=C1NC(=O)C(c2ccccc2[N+](=O)[O-])=C1Nc1ccc(O)c(Cl)c1 | 1.34 | 0.07 | 0.14 | 2.25 | 0.15 | -0.05 | 0.88 | 1.02 | 2.72 | 0.23 |
| CS(=O)(=O)N1CCc2c(-c3cnc(N)nc3)nc(N3CCOCC3)nc21 | 1.16 | 0.52 | 0.13 | 0.72 | 0.23 | 0.77 | 0.53 | 0.89 | 1.31 | 0.14 |
| Cc1c(CN2CCN(C(=O)[C@H](C)O)CC2)sc2c(N3CCOCC3)nc(-c3cnc(N)nc3)nc12 [Apitolisib (GDC-0980, RG7422)] | 0.62 | 0.4 | 0.32 | 0.75 | 0.18 | 1.38 | 0.78 | 0.55 | 1.12 | 0.47 |
| Cn1cc(-c2ccc3nnc(C(F)(F)c4ccc5ncccc5c4)n3n2)cn1 | 0.26 | -0.14 | 0.41 | 0.23 | -0.02 | 0.07 | 0.22 | 0.35 | 0.98 | 0.6 |
| CCN(C)S(=O)(=O)Nc1ccc(F)c(C(=O)c2c[nH]c3ncc(-c4cnc(C5CC5)nc4)cc23)c1F | 3.15 | 0.87 | 0.3 | 0.5 | 0.47 | 0.08 | 0.44 | 2.53 | 0.81 | 0.37 |
| CC(C)(C)c1nc(-c2cccc(NS(=O)(=O)c3c(F)cccc3F)c2F)c(-c2ccnc(N)n2)s1 | 2.7 | 2.41 | 0.43 | 0.52 | 0.49 | 1.42 | 1.63 | 2.09 | 2.46 | 2.47 |
| CCNC(=O)C#Cc1ccc2c(C(=Nc3ccc(CN(C)C)cc3)c3ccccc3)c(O)[nH]c2c1 | 7.14 | 2.44 | -0.2 | 1.25 | 0.99 | 0.07 | 4.57 | 9.15 | 1.25 | 4.14 |
| O=c1nc(N2CCOCC2)oc2c(-c3cccc4c3sc3ccccc34)cccc12 | 0.04 | -0.35 | -0.14 | -0.44 | -0.35 | 0.04 | -0.24 | -0.68 | 0.64 | 0.24 |
| CNc1nc(-c2ccc3c(N)n[nH]c3c2)cc(N2C[C@@H](C(=O)NC3CCCCC3)CC[C@H]2C)n1 | 0.45 | 0.92 | 0.58 | 0.25 | 0.2 | 0.38 | 0.87 | 0.5 | 1.14 | 0.66 |
| Cn1nccc1Nc1nccc(-c2ccn([C@H](CO)c3ccc(Cl)c(F)c3)c(=O)c2)n1 | 0.71 | 0.28 | 0.29 | 2.16 | 0.03 | 0.11 | -0.12 | 0.45 | 0.14 | 2.7 |
| Nc1ncnc2c1c(-c1cnc3[nH]ccc3c1)nn2C1CCCC1 | 2.27 | 3.34 | 0.54 | 5.27 | 1.19 | 0.86 | 0.88 | 4.32 | 1.28 | 0.51 |
| Cc1ccccc1CN1C2=NCCN2C(=O)C2=C1CCN(Cc1ccccc1)C2 [TIC10 Analogue] | -0.1 | 0.13 | 0.49 | -0.16 | 0.09 | 0.31 | 0.21 | 0.79 | 0.2 | 0.45 |
| C#Cc1cccc(Nc2ncnc3cc4c(cc23)OCCOCCOCCO4)c1 [Icotinib] | 3.3 | 0.13 | 0.58 | 1.26 | 0.45 | 0.72 | 1.31 | 4.38 | 3.08 | 0.38 |
